# Experimental data taken from ChEMBL document CHEMBL1157539, “Thousands of chemical starting points for antimalarial lead identification” (Nature, 2010).
# Key:
# Format in all cases: functional
# [1] = system: Plasmodium falciparum; test: GSK_TCMDC: Inhibition of Plasmodium falciparum 3D7 in whole red blood cells, using parasite LDH activity as an index of growth. Test compounds present at 2uM
# [2] = system: Plasmodium falciparum; test: GSK_TCMDC: Inhibition of Plasmodium falciparum Dd2 in whole red blood cells, using parasite LDH activity as an index of growth. Test compounds present at 2uM
# [3] = system: HepG2; test: GSK_TCMDC: Percent inhibition of human HepG2 cell line. Test compounds present at 10uM.
smiles,measurement,setting,value
C=CCOC(=O)N1CCC(CNCc2cccc(-c3cccc(-c4nc5cc(F)ccc5[nH]4)c3)c2)C1.O=C(O)C(F)(F)F (stereo unspecified),Inhibition,[1],100%
same,Inhibition,[2],49%
same,Inhibition,[3],20%
CCCCN1CCN(Cc2cccc(NC(=O)c3ccc(Cl)c(Cl)c3)c2)CC1.O=C(O)C(F)(F)F,Inhibition,[1],88%
same,Inhibition,[2],24%
same,Inhibition,[3],21%
O=c1cc(NCCCNCc2cc(Cl)cc(Cl)c2OCc2ccc(Cl)cc2)[nH]c2ccccc12,Inhibition,[1],98%
same,Inhibition,[2],53%
same,Inhibition,[3],6%
COc1ccc(-c2ccc(Nc3cccc(S(=O)(=O)CCN4CCC(CCN(C)C)CC4)c3)nc2)cn1,Inhibition,[1],100%
same,Inhibition,[2],9%
same,Inhibition,[3],44%
CC(C)(C)[C@@H](Nc1ccc(C#N)c2ccccc12)C(=O)NC1(Cc2ccc(O)c(Br)c2)CCCC1,Inhibition,[1],84%
same,Inhibition,[2],16%
same,Inhibition,[3],2%
COc1ccc(CNC2CCN(C)CC2)cc1-c1ccc(S(=O)(=O)NCc2cccnc2)s1.O=C(O)C(F)(F)F,Inhibition,[1],100%
same,Inhibition,[2],3%
same,Inhibition,[3],10%
O=C(Nc1cccc(-c2cccc(-c3nc4cc(C(F)(F)F)ccc4[nH]3)c2)c1)c1c[nH]cn1,Inhibition,[1],100%
same,Inhibition,[2],100%
same,Inhibition,[3],14%
O=C(NCC1CCN(Cc2ccc3c(c2)OCCO3)C1)c1cc(-c2cccc(C(F)(F)F)c2)cs1.O=C(O)C(F)(F)F (stereo unspecified),Inhibition,[1],100%
same,Inhibition,[2],1%
same,Inhibition,[3],31%
COc1cc(Cc2cnc(N)nc2N)cc(OCCCCCC(=O)O)c1OC.Cl,Inhibition,[1],95%
same,Inhibition,[2],2%
same,Inhibition,[3],0%
O=C(Nc1ccc(Cl)cc1Cl)N[C@H]1CCN(CCCCCNC(=O)C2CC2c2ccc(Cl)c(Cl)c2)C1 (stereo partly specified),Inhibition,[1],94%
same,Inhibition,[2],0%
same,Inhibition,[3],37%
COc1cc2nc(N3CCN(C(=O)c4cccc(I)c4)CC3)nc(N)c2cc1OC,Inhibition,[1],88%
same,Inhibition,[2],26%
same,Inhibition,[3],11%
COc1cccc(C2C(C(=O)Nc3ccccc3)=C(C)N=c3sc(=Cc4ccc(O)cc4)c(=O)n32)c1 (stereo unspecified),Inhibition,[1],97%
same,Inhibition,[2],97%
same,Inhibition,[3],15%
COc1cc2c(cc1S(=O)(=O)c1ccc(NC(=O)c3cccc(C(F)(F)F)c3)cc1)CCN(C)CC2,Inhibition,[1],92%
same,Inhibition,[2],25%
same,Inhibition,[3],18%
O=C1OC(c2ccccc2)(c2ccccc2)CN1C1CCN(Cc2ccc(O)c(Cl)c2)C1 (stereo unspecified),Inhibition,[1],100%
same,Inhibition,[2],93%
same,Inhibition,[3],10%
CC1(C)N=C(N)N=C(N)N1OCCCOc1cc(Cl)c(Cl)cc1Cl.Cl,Inhibition,[1],95%
same,Inhibition,[2],95%
same,Inhibition,[3],60%
O=C(NCCN1CCCC1)N1CCCN(c2ncnc3cc(-c4ccc(F)cc4)sc23)CC1.O=C(O)C(F)(F)F,Inhibition,[1],81%
same,Inhibition,[2],19%
same,Inhibition,[3],5%
Nc1nc(N)c2c(ccc3nn(C4CCCC4)cc32)n1,Inhibition,[1],97%
same,Inhibition,[2],3%
same,Inhibition,[3],44%
COc1ccc2nccc([C@@H](O)CN3CCC(NC[C@H](Cc4ccccc4)NC(=O)OC(C)(C)C)CC3)c2c1.O=C(O)C(=O)O,Inhibition,[1],98%
same,Inhibition,[2],86%
same,Inhibition,[3],18%
Cl.N#Cc1ccc2c(c1)CN(CCC1CCC(NC(=O)c3cc4ccccc4cc3N)CC1)CC2 (stereo unspecified),Inhibition,[1],80%
same,Inhibition,[2],52%
same,Inhibition,[3],5%
O=C(Nc1cccc(CN2CCCN(Cc3cccnc3)CC2)c1)c1cc2ccccc2s1.O=C(O)C(F)(F)F,Inhibition,[1],92%
same,Inhibition,[2],28%
same,Inhibition,[3],15%
COc1ccc(-c2cc3ncn(CC(=O)N4CCN(c5cccc(OC)c5)CC4)c(=O)c3s2)cc1,Inhibition,[1],84%
same,Inhibition,[2],26%
same,Inhibition,[3],49%
Cc1cc(N2CCC(NS(=O)(=O)c3cccc4cccnc34)CC2)nc(Nc2cccc(C#N)c2)n1.O=C(O)C(F)(F)F,Inhibition,[1],98%
same,Inhibition,[2],87%
same,Inhibition,[3],12%
C[C@@H](Oc1cc(-n2cnc3ccc(OCC4CCN(S(C)(=O)=O)CC4)cc32)sc1C(N)=O)c1ccccc1C(F)(F)F,Inhibition,[1],84%
same,Inhibition,[2],50%
same,Inhibition,[3],31%
O=C(Nc1ccc(Cn2nc(Cl)c(N3CCCNCC3)cc2=O)cc1)c1ccc(-c2ccccc2)cc1.O=C(O)C(F)(F)F,Inhibition,[1],87%
same,Inhibition,[2],35%
same,Inhibition,[3],93%
COc1nc(Nc2cccc(C)c2)nc(OC)n1,Inhibition,[1],94%
same,Inhibition,[2],0%
same,Inhibition,[3],46%
CC(C)[C@H](NC(=O)c1ccc(O)c(-c2ccc(Cl)c(Cl)c2)c1)C(=O)NCCN(C)C,Inhibition,[1],92%
same,Inhibition,[2],1%
same,Inhibition,[3],0%
Cl.Oc1cc(-c2nc(C3(CNCc4ccc(Cl)cc4)CCCCC3)[nH]c2-c2ccncc2)ccc1Cl,Inhibition,[1],100%
same,Inhibition,[2],99%
same,Inhibition,[3],35%
